Only some compounds are listed: those with a hit (about 11% of all), similar ones and a draw of the others.
HPGD block: blocks human HPGD enzyme activity. P15428. 4.3% of 150,000 active. purified HPGD, NADH fluorescence kinetic, PGE2 substrate. Potency, µM, for inactives: at the highest dose activity change, negative = inhibition, most hits filed as inhibitors; also: potency is read from the fitted curve at half-maximal effect
Target sequence (P15428 whole entry, looked up): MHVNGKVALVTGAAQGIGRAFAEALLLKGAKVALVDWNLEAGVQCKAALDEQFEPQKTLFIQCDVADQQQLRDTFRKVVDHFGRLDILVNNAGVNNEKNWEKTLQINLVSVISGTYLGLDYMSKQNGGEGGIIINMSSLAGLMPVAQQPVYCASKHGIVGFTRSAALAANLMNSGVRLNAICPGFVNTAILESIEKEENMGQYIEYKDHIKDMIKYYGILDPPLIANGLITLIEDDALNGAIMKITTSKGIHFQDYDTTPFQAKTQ
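NADH formation kinetics: reaction with 30 uM PGE2 and 1 mM NAD+ (final), 20 nM enzyme, Tris-HCl pH 8 with Tween 20, after 15 min compound preincubation at room temperature. Fluorescence change, last versus first of five reads.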
ALDH1A1 block: ALDH1A1 (human) enzyme inhibition. 7.3% of 220,000 active. Potency, µM (series often up to 75.3 µM), without a hit: top-dose activity, negative = inhibition, most hits filed as inhibitors. Purified ALDH1A1, NADH fluorescence, propionaldehyde substrate. AID 1030. P00352;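 also: potency is read from the fitted curve at half-maximal effect; plate controls were no enzyme wells and a reference inhibitor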
PNC inhibitor: perinucleolar compartment assembly inhibition; activity change (PNC), negative = inhibition, % at 10 µM; 3.1% of 140,000 active; PC3M PTB-GFP, PNC prevalence imaging, 16 h; active compounds read low; AID 2417;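 active = readout at or below -70, meaning at least 70% loss of cells showing the perinucleolar compartment, a nuclear body marking cancer cells; inconclusive = readout between -30 and a set limit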;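 also: plate controls were DMSO wells for no effect and camptothecin positive control wells for full effect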
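Read-out is percentage of cells bearing a perinucleolar compartment, from automated 20x imaging of fixed, Hoechst-stained PC3M PTB-GFP cells. Cells were seeded 4 h, then exposed 16 h to compound (23 nl of library stock) in duplicate plates.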
JMJD2E inh: blocks human JMJD2E demethylase activity | Potency, µM (highest dose often 57.1 µM), without a hit: at the top dose activity change, negative = inhibition, usual class: inhibitors | 1.6% of 230,000 active | B2RXH2 | JMJD2E catalytic domain, FDH-coupled NADH fluorescence (FDH is formaldehyde dehydrogenase);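 also: potency is read from the fitted curve at half-maximal effect; 0% = wells with enzyme and -100% = buffer wells without enzyme; nearly all actives have a fitted effect of over 50% in size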
Target sequence (B2RXH2 1-337 limits assumed): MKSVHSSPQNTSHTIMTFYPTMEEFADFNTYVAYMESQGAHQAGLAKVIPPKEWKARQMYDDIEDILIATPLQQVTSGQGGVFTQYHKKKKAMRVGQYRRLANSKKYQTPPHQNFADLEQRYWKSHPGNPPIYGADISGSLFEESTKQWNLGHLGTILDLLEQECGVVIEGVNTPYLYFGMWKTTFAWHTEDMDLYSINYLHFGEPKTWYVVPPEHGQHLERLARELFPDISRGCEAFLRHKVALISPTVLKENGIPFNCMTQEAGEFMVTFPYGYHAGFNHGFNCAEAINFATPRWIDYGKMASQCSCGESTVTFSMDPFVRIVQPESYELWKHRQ
Starred values were filed as active, the others as inactive; u = inconclusive; x = no result shown; [ ] = dose if it differs, or a comment. Unless noted, calls follow the shape of the dose curve; as a rule, active = well fitted inhibition curve with a large enough effect (not every such curve was filed as active); inconclusive = small, poorly fitted or top-dose-only effect, or another doubt; inactive = no such curve, though single readings can be large or run the other way. Unless noted, % is scaled to controls: 0 for no effect and ±100 for the full control effect.

SMILES	HPGD block	ALDH1A1 block	PNC inhibitor	JMJD2E inh
Cc1ccsc1/C=C1\SC(N)=NC1=O	-25.9%	23.1%	56.7	4.1%
O=C(NC1CCCC1)C(c1cccs1)N(Cc1ccco1)C(=O)c1csnn1 (centres undefined)	-17.5%	u	u	2.6%
CSc1nnc(C)c(=O)n1COC(=O)c1ccc(S(=O)(=O)N(C)C)cc1	-16.9%	-6.3%	28.4	2.5%
CC(NC(=O)c1ccc(F)cc1)C(c1cccs1)N1CCN(C)CC1 (centres undefined)	-11.9%	10.6%	-115.7*	9.3%
O=C(Nc1cccc([N+](=O)[O-])c1)c1ccncc1	-11.3%	-11.5%	6.9	5.5%
Cc1ccc2oc3nc(C)c(C(=O)Nc4cccc(C(F)(F)F)c4)cc3c(=O)c2c1	-14.4%	0.5%	20.7	-25.6%
CN(C)S(=O)(=O)c1ccc(C(=O)NCc2nnc(SCC(=O)Nc3ccc(F)cc3)n2-c2ccc(F)cc2)cc1	-11.9%	7.08µM*	36.6	-2.6%
CN1\C(=C/C=C/C=C/C=[N+](C)C)C(C)(C)c2ccccc21	x	25.1µM*	x	u
O=C1c2ccccc2N2C(=O)c3ccccc3[C@H]2N1c1ccccc1	-0.9%	-11.0%	-7.2	3.8%
O=C(CN1CCCc2ccccc21)N/N=C/c1ccccc1	-7.9%	u	u	-24.8%
CCCCC(NC(=O)c1ccccc1)C(=O)OCC(=O)N1c2ccccc2Sc2ccccc21 (centres undefined)	-16.0%	39.8µM*	52.0	3.7%
O=C(/C=C/Sc1ccccc1)c1ccccc1	u	7.94µM*	u	-6.6%
CCOC(=O)c1cccc(-n2c(C)cc(C=O)c2C)c1	-0.7%	11.2µM*	u	-7.2%
COc1ccc(CC(N)C(=O)NC2C(CO)OC(n3cnc4c(N(C)C)ncnc43)C2O)cc1 (centres undefined)	-3.9%	-3.3%	x	6.3%
O=S(=O)(/N=C(/Nc1ccc(F)cc1F)c1ccccc1)c1ccc(Br)cc1	-7.8%	16.9%	-99.1*	11.2%
CCOC(=O)C1(CCCc2ccccc2)CCN(C(=O)c2ocnc2C)CC1	x	0.891µM*	x	5.5%
CN(C)S(=O)(=O)c1cccc(NS(=O)(=O)c2ccc(Cl)s2)c1	-2.6%	u	30.0	1.6%
CCOc1ccc(NC(=O)Cc2ccccc2)c([N+](=O)[O-])c1	-13.9%	12.0%	u	1.6%
CC(C)(C)c1cc(C(=S)N2CCN(CCO)CC2)cc(C(C)(C)C)c1O	25.1µM*	17.8µM*	u	-24.0%
COc1cccc(-n2c(=O)n(Cc3ccccc3)c(=O)c3[nH]cnc32)c1C	x	x	x	5.3%
c1ccc(C[n+]2c(-c3ccccc3)csc2Nc2ccccc2)cc1	-16.0%	u	-6.8	-24.7%
CCOCCCNC(=O)CN1C(=O)CSc2cc(S(=O)(=O)N3CCCCCC3)ccc21	x	10µM*	13.4	-15.2%
CNc1cc(N2CCN(S(=O)(=O)N(C)C)CC2)ccc1[N+](=O)[O-]	x	-10.7%	x	-5.9%
CC(=O)O[C@]1(C(C)=O)CC[C@@H]2[C@@H]3C=C(Cl)C4=CC(=O)[C@H]5C[C@@H]5[C@]4(C)[C@H]3CC[C@]21C	0.3%	4.9%[20.9 µM]	x	4.2%[25.5 µM]
COc1ccc(S(=O)(=O)Nc2ccc(S(=O)(=O)N3CCOCC3)cc2)cc1	-4.2%	4.47µM*	-10.3	1.1%
SMILES	HPGD block	ALDH1A1 block	PNC inhibitor	JMJD2E inh
Cc1cc(C(=O)N/N=C/c2cc(Br)cc([N+](=O)[O-])c2O)c2ccccc2n1	-26.0%	-8.7%	3.2	6.31µM*
CSc1nc2c(c(=O)[nH]1)C(c1ccccc1Cl)CC(=O)N2 (centres undefined)	x	12.6µM*	x	2.6%
S=C1SCN(C2CCCCCCCCCCC2)CN1C1CCCCCCCCCCC1	-4.5%	0.3%[13.5 µM]	x	x
COc1ccc(NC(=O)N/C=C/c2ccco2)cc1	x	28.2µM*	x	-4.0%
Cc1ccc(CNC(=O)c2ccc(CNc3c(N4CCCC4)c(=O)c3=O)cc2)cc1	14.1µM*	u	5.5	1.9%
N/C(=N\OC(=O)c1ccccc1Cl)c1ccccc1	11.2µM*	-10.3%	78.7	-5.6%
CCCCn1c(NCc2cccs2)nc2ccccc21	x	-2.1%	x	1.4%
CCOC(=O)Cn1c(S(=O)(=O)Cc2ccccc2Cl)nc(-c2ccccc2)c1-c1ccccc1	-12.8%	4.2%	-83.6*	5.5%
CC1S/C(=N/N=C/c2cccs2)NC1=O (centres undefined)	x	-6.7%	-11.0	-2.4%
CCc1cc2c3c(c1)C(C)CC(C)(C)N3C(=O)/C2=C1\SC(=O)NC1=O (centres undefined)	x	x	x	2.4%
O=C(OCc1nnc(-c2ccccc2)o1)C1CC(=O)N(Cc2ccco2)C1 (centres undefined)	x	15µM*	x	4.9%
COCCCNCCOCCOc1ccc(C)cc1[N+](=O)[O-]	-1.4%	u	44.1	u
CCCCNC(=O)/C(C#N)=C/c1ccc(F)cc1F	x	1.0%	x	-11.5%
O=C1NC2c3ccccc3C(=O)N2c2c1cnn2-c1ccccc1 (centres undefined)	-19.9%	u	-100.0*	-8.4%
Cc1ccc2[nH]c(-c3ccccc3)cc(=O)c2c1	u	-26.5%	-111.0*	u
CCn1nnnc1SCC(=O)N1c2ccccc2CCc2ccccc21	-6.8%	2µM*	u	11.4%
Cc1ccc(S(=O)(=O)CCSc2nc(C)cc(C)c2C#N)cc1	-29.1%	2µM*	-4.6	-0.2%
O=C(O)c1nc(-c2ccccc2)[nH]c1C(=O)O	-12.7%	-7.6%[13.5 µM]	x	x
O=C(CN1CCOCC1)Nc1cc(C(F)(F)F)ccc1Cl	x	14.2%	x	-3.7%
O=C(CSc1cccc(C(F)(F)F)c1)Nc1cc(S(=O)(=O)N2CCCC2)ccc1Cl	-17.3%	u	62.2	-7.9%
C[C@]12O[C@H]1[C@@H](O)C(Br)=C(CO)[C@H]2O	-4.2%	3.9%	x	6.4%
C=CCn1c(SC2CCOC2=O)nc2scc(C3CC3)c2c1=O (centres undefined)	-10.4%	u	u	-6.6%
O=c1cc(CNc2cc(Cl)ccc2Cl)nc2sccn12	-27.1%	4.6%	-113.0*	13.9%
CCn1ncc([N+](=O)[O-])c1C(=O)Nc1c(C)nn(Cc2ccc(F)cc2)c1C	x	7.4%	x	2.0%
C/C(=N\NC(=O)c1ccncc1)c1cc2ccccc2oc1=O	u	13.3%	u	14.1µM*
SMILES	HPGD block	ALDH1A1 block	PNC inhibitor	JMJD2E inh
O=C(OCC(=O)N1CCN(C(=O)c2ccco2)CC1)c1cc(S(=O)(=O)Nc2ccc(Cl)cc2)ccc1O	x	14.1µM*	x	u
CCc1ccc(/C=N/NC(=O)c2cc(C)on2)s1	-18.3%	-2.6%	113.4	-1.1%
O=C(CSc1ncnc2sc3c(c12)CCCC3)c1ccco1	u	22.4µM*	u	u
COC(=O)c1ccc(C(=O)OC)c(NC(=S)N2CCN(c3ccccn3)CC2)c1	x	-6.3%	x	u
Cn1nccc1/C=C(/C#N)S(=O)(=O)c1ccccc1	-0.7%	-1.7%	u	4.9%
O=C(CC1(O)C(=O)N(Cc2ccccc2)c2ccccc21)c1ccc2c(c1)OCO2 (centres undefined)	-5.0%	7.08µM*	-0.9	-1.1%
